The full data set covers some 7,900 targets. This sample favours those with a hit. About 0.6% of all pairs of compound and target were hits. A number with no mark means an inactive call.
Legend:
Assay in all cases: log2 fold change, soluble protein after heating vs DMSO (PISA); higher = thermal stabilisation; K562 cells, 10 uM, 30 min; active = over 0.2 and 3.5 SD of the protein, either way, in both replicates (recomputed)
bafetinib = compound: Cc1ccc(NC(=O)c2ccc(CN3CC[C@H](N(C)C)C3)c(C(F)(F)F)c2)cc1Nc1nccc(-c2cncnc2)n1 [bafetinib]
Summary of the method: (§1)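 K562 cells (2×10^6 cells/mL) were treated with 10 μM compound for 30 min, and aliquots were heated for 3 min over 48°C-58°C. Pooled aliquots were extracted in PBS with 0.5% NP-40 at 4°C, and the supernatant after 21,000xg for 90 min was measured by TMTpro 16plex LC-MS/MS with channel sums equalised. Reported thermal stability, relative to control samples and from duplicates, is a log2 fold change.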

[1] = compound: Cc1cccc(CC(=O)N2CCc3c2ccc(-c2cn(C)c4ncnc(N)c24)c3F)n1
Summary of the method: as §1

nilotinib = compound: Cc1cn(-c2cc(NC(=O)c3ccc(C)c(Nc4nccc(-c5cccnc5)n4)c3)cc(C(F)(F)F)c2)cn1 [nilotinib]
Summary of the method: as §1

[2] = compound: Cc1nc(Nc2n[nH]c3c2CN(C(=O)N[C@H](CN(C)C)c2ccccc2)C3(C)C)c2sccc2n1
Summary of the method: as §1

dasatinib = compound: Cc1nc(Nc2ncc(C(=O)Nc3c(C)cccc3Cl)s2)cc(N2CCN(CCO)CC2)n1 [dasatinib]
Summary of the method: as §1

[3] = compound: Cc1ncc(-c2ccnc(Nc3ccc(S(C)(=O)=O)cc3)n2)n1C(C)C
Summary of the method: as §1

[4] = compound: Cn1cc(-c2ccc3c(c2)CCN3C(=O)Cc2cccc(C(F)(F)F)c2)c2c(N)ncnc21
Summary of the method: as §1

[5] = compound: Cn1cc(-c2ccc3nnc(C(F)(F)c4ccc5ncccc5c4)n3n2)cn1
Summary of the method: as §1

tipifarnib = compound: Cn1cncc1[C@@](N)(c1ccc(Cl)cc1)c1ccc2c(c1)c(-c1cccc(Cl)c1)cc(=O)n2C [tipifarnib]
Summary of the method: as §1

mubritinib = compound: FC(F)(F)c1ccc(/C=C/c2nc(COc3ccc(CCCCn4ccnn4)cc3)co2)cc1 [mubritinib]
Summary of the method: as §1

Chain of UniProt P17980 (P17980 whole entry, looked up): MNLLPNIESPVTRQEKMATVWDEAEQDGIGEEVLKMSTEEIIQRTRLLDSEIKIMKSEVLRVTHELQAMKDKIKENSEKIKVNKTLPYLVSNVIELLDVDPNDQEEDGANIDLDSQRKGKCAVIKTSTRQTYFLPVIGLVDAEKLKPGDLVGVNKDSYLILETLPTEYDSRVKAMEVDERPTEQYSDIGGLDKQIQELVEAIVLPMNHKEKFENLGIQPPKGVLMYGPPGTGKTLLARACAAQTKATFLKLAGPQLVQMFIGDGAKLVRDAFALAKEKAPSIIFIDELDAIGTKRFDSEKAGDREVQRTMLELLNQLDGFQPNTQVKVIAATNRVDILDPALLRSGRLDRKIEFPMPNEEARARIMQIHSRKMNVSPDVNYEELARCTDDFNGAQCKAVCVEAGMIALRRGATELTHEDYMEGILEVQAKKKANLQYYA
Chain of UniProt P49642 (P49642 whole entry, looked up): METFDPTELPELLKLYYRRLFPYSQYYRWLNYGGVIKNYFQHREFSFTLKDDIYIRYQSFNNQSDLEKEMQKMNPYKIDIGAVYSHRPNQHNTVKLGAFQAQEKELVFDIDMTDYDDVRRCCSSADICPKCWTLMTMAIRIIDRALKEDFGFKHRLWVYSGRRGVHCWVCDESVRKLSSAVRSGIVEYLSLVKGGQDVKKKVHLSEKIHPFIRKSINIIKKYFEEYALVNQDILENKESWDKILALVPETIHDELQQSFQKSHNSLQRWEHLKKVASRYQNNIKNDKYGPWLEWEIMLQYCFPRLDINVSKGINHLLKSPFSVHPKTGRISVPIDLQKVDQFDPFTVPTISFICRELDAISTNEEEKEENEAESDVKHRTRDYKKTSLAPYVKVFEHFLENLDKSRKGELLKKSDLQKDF
Chain of UniProt Q05209 (Q05209 whole entry, looked up): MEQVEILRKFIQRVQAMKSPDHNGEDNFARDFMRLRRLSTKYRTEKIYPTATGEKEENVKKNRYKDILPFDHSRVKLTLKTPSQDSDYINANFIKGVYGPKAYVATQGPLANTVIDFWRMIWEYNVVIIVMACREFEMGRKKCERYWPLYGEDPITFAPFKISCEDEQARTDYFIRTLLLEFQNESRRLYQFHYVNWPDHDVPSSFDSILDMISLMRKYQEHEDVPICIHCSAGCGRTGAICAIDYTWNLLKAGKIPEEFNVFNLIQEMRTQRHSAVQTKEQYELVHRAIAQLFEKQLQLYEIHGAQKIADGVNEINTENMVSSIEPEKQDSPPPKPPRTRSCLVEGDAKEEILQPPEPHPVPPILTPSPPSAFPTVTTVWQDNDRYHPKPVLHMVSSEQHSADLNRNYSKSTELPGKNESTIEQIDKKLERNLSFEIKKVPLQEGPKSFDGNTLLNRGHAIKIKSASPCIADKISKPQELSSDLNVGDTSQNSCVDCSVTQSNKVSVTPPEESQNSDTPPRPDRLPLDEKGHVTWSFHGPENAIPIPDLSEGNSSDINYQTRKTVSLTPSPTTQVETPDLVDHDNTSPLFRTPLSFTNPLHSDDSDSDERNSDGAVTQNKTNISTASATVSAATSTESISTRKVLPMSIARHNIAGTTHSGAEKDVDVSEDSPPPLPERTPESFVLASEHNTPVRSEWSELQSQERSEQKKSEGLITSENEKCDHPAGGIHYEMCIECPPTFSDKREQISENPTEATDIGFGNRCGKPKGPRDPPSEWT
Chain of UniProt P35998 (P35998 whole entry, looked up): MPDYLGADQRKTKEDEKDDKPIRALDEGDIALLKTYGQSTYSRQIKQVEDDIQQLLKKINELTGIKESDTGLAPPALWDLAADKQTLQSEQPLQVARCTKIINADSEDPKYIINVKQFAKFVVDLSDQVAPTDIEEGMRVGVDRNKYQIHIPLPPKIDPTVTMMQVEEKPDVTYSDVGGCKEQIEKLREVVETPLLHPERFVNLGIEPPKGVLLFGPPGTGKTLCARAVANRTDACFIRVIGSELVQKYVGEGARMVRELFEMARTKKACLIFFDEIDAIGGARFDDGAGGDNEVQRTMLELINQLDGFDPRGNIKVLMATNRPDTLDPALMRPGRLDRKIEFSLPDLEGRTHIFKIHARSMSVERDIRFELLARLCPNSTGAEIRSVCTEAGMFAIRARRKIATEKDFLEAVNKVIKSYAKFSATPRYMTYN
Chain of UniProt P31323 (P31323 whole entry, looked up): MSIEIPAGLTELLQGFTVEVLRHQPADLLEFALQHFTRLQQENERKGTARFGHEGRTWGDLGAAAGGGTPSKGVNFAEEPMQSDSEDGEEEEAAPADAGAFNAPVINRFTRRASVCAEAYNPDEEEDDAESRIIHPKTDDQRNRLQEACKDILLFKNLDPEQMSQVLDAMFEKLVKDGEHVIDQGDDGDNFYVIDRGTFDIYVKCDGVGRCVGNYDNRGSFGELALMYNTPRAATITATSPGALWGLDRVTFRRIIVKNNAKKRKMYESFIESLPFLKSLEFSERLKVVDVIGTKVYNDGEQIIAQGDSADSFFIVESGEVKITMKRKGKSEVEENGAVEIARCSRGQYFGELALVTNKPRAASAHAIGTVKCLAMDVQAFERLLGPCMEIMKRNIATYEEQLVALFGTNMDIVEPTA
Chain of UniProt O43164 (O43164 whole entry, looked up): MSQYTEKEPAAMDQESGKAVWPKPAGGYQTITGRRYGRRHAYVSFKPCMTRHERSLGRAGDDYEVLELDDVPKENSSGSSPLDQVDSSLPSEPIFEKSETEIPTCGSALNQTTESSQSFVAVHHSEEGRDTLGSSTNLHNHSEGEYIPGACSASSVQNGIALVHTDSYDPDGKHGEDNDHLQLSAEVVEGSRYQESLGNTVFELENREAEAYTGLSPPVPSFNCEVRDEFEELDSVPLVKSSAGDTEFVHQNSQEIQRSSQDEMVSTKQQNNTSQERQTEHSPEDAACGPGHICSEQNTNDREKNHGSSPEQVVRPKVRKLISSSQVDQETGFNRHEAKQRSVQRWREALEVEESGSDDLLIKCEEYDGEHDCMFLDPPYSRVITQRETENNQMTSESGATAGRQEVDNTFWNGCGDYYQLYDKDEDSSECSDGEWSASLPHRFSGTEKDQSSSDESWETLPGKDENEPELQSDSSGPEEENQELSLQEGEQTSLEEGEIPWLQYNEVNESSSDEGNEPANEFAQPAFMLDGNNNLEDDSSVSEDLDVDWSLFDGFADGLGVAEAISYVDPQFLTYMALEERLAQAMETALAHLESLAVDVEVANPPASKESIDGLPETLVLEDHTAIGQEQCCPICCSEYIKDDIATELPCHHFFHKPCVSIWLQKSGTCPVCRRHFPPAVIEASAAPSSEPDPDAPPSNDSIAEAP
Chain of UniProt P35227 (P35227 whole entry, looked up): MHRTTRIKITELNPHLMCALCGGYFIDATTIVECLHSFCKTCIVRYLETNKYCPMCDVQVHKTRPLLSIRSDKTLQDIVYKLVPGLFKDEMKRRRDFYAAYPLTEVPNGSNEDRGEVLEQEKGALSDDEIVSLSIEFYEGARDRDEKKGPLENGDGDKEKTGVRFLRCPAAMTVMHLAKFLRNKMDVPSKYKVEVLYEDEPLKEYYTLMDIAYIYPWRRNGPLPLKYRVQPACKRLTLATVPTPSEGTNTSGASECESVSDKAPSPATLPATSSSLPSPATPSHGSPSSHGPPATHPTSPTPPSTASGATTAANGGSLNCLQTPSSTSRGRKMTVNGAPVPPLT
Chain of UniProt P11498 (P11498 whole entry, looked up): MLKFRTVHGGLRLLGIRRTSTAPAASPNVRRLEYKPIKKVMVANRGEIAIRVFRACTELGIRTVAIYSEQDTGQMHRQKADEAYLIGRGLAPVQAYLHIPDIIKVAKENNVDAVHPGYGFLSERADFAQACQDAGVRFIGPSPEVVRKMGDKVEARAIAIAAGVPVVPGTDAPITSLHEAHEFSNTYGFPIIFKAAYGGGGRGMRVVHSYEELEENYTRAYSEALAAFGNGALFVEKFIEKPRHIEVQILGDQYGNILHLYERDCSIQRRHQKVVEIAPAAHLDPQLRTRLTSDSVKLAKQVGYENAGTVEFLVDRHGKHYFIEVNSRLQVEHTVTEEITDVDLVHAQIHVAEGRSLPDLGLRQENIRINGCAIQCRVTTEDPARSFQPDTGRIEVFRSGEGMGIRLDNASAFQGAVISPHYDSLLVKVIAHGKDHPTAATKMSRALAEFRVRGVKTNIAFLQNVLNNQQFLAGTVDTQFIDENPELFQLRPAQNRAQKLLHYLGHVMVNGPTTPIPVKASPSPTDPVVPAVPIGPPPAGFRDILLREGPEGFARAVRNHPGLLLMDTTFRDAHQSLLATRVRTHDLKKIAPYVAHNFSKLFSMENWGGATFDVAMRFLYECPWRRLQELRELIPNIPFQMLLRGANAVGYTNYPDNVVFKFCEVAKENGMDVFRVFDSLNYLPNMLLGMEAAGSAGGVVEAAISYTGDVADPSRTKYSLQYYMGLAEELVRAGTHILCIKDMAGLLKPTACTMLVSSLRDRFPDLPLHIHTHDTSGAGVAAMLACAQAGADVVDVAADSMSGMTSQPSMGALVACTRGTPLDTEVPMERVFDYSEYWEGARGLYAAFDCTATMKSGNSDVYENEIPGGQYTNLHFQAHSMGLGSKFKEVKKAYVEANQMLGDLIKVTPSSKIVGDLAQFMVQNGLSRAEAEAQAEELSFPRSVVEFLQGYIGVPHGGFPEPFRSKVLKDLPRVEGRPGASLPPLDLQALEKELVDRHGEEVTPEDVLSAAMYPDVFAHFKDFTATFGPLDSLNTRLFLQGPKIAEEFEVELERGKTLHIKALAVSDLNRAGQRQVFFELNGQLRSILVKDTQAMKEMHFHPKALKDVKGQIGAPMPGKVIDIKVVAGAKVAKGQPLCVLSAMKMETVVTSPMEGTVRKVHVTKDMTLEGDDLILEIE
Chain of UniProt Q93096 (Q93096 whole entry, looked up): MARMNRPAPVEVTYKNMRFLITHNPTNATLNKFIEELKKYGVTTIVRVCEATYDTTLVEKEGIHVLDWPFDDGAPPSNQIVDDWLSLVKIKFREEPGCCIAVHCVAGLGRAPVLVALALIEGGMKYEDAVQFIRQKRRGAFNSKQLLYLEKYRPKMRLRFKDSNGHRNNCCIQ

| Target | log2 fold change (bafetinib) | log2 fold change [1] | log2 fold change (nilotinib) | log2 fold change [2] | log2 fold change (dasatinib) | log2 fold change [3] | log2 fold change [4] | log2 fold change [5] | log2 fold change (tipifarnib) | log2 fold change (mubritinib) |
| --- | --- | --- | --- | --- | --- | --- | --- | --- | --- | --- |
| PJA2 (UniProt O43164) | -0.121 | -0.072 | 0.023 | -0.021 | 0.036 | -0.04 | -0.06 | 0.008 | 0.071 | 0.018 |
| PPM1G (UniProt O15355) | 0.001 | 0.048 | -0.041 | -0.05 | -0.097 | 0 | 0.096 | 0.117 | -0.133 | 0.105 |
| PCGF2 (UniProt P35227) | 0.015 | -0.035 | -0.097 | -0.235 | -0.127 | 0.028 | 0.004 | 0.081 | 0.001 | -0.001 |
| PIKFYVE (UniProt Q9Y2I7) | -0.031 | 0.153 | -0.015 | 0.045 | -0.061 | -0.092 | 0.005 | 0.031 | 0.108 | 0.017 |
| PSMC3 (UniProt P17980) | 0.072 | -0.033 | -0.004 | 0.059 | 0.016 | -0.017 | -0.1 | -0.005 | 0.124 | -0.016 |
| PTPN12 (UniProt Q05209) | -0.052 | 0.008 | -0.022 | -0.122 | -0.059 | 0.074 | -0.116 | -0.086 | -0.081 | 0.021 |
| PSMC2 (UniProt P35998) | 0.081 | 0.029 | -0.019 | 0.044 | 0.034 | -0.018 | -0.126 | -0.013 | 0.113 | -0.031 |
| PTPA (UniProt A6PVN8) | -0.122 | -0.084 | -0.134 | 0.008 | 0.075 | 0.013 | -0.075 | 0.05 | 0.232 | 0.114 |
| PRKAR2B (UniProt P31323) | -0.022 | 0.133 | 0.012 | -1.23 (active) | -0.078 | -0.16 | 0.022 | -0.07 | -0.103 | 0.189 |
| PTP4A1 (UniProt Q93096) | -0.023 | 0.013 | 0.039 | -0.049 | 0.108 | -0.299 (active) | 0.181 | 0.093 | -0.005 | 0.074 |
| PRIM1 (UniProt P49642) | 0.046 | 0.01 | -0.034 | -0.055 | -0.161 | -0.009 | -0.033 | 0.009 | -0.073 | 0.06 |
| PC (UniProt P11498) | 0.096 | 0.102 | -0.014 | 0.121 | 0.005 | -0.007 | 0.047 | 0.074 | -0.097 | 0.024 |
| PDCD2L (UniProt Q9BRP1) | 0.026 | 0.077 | -0.137 | 0.035 | -0.122 | -0.062 | -0.022 | 0.015 | -0.13 | 0.018 |
| PELO (UniProt Q9BRX2) | 0.068 | 0.155 | -0.021 | -0.067 | -0.054 | -0.02 | 0.042 | 0.061 | -0.136 | -0.111 |

Reference: the supplement of paper PMC10849652
